Bioassay records: PubChem BioAssay, National Center for Advancing Translational Sciences (NCATS)
In the library only some 12% were active in any assay of this set; here they are far more common.
Sfp inh = inhibitors of Bacillus subtilis Sfp phosphopantetheinyl transferase | Potency, µM, inactives show largest response in the series, negative = inhibition, most hits filed as inhibitors | AID 1490 | Q9F4F7 | 3.5% of 310,000 active | Biochemical Sfp PPTase activity, qHTS;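 note: the enzyme is Sfp with the accession as filed and its product quenches rhodamine fluorescence; 0% = enzyme reaction without inhibitor and -100% = no enzyme wells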
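Fluorescence-quenching assay with 15 nM Sfp, 5 uM rhodamine-CoA and 12.5 uM BHQ-2-labelled ybbR peptide in pH 7.6 Hepes/MgCl2 buffer. Enzyme was pre-incubated with compound for 15 min at room temperature. Rate was taken from the 30-min fluorescence change (525/598 nm).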
VP16 counter = Gal4-VP16 reporter inhibition counter-screen | 3.5% of 310,000 active | Potency, µM (highest dose often 53.6 µM), for the others: at the highest dose activity, negative = inhibition, usual class: inhibitors | Drosophila S2 Gal4-VP16 UAS-luciferase, luminescence, 20 h;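 note: Gal4-VP16 expression switched on by copper sulfate through the metallothionein promoter; nearly all actives have a fitted effect of over 50% in size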
PLK1 PBD block = inhibitors of human PLK1 polo-box domain binding; P53350; Plk1 PBD binding of FITC phosphopeptide, fluorescence polarization; Potency, µM, inactives show max response, negative = inhibition, usual class: inhibitors; 2.8% of 360,000 active; note: series mostly up to about 57 µM; nearly all actives have a fitted effect of over 65% in size
Target sequence (P53350 whole entry, looked up, the tested form may be a part): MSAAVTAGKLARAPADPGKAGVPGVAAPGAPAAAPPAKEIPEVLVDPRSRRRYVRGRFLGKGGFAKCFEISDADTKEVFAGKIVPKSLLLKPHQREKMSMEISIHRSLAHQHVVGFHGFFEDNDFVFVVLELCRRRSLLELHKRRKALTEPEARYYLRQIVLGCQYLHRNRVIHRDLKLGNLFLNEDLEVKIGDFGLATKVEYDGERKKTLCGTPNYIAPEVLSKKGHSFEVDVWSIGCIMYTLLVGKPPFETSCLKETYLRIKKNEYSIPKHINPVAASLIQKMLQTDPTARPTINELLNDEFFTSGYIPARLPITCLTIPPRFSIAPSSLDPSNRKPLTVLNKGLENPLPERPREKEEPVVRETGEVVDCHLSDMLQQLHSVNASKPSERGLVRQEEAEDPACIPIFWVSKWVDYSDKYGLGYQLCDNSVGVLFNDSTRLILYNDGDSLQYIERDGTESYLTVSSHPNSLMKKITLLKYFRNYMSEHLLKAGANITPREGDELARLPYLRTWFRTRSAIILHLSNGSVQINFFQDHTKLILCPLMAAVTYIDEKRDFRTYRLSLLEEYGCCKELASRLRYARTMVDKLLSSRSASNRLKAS
RORgamma inh = ROR gamma (mouse) transcription inhibition | P51450 | 5.4% of 310,000 active | Drosophila S2 Gal4-RORgamma UAS-luciferase reporter, 20 h | AID 2551 | Potency, µM (highest dose often 53.6 µM), inactives show at the top dose activity change, negative = inhibition, usual class: inhibitors; note: nearly all actives have a fitted effect of over 60% in size
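ROR gamma transcriptional activity was tracked as Gal4-UAS luciferase output in stably transfected Drosophila Schneider cells, with compound added 1 hr before 700 uM copper sulfate induction and a 20 hr ambient-temperature incubation.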
ALDH1A1 block = ALDH1A1 (human) enzyme inhibition; P00352; Purified ALDH1A1, NADH fluorescence, propionaldehyde substrate; Potency, µM (series often up to 75.3 µM), inactives show at the highest dose activity, negative = inhibition, actives largely listed as inhibitors; 7.3% of 220,000 active; AID 1030; active = well fitted inhibition curve with a large enough effect, not every such curve was filed as active; inconclusive = small, poorly fitted or top-dose-only effect, or another doubt; inactive = no such curve, though single readings can be large or run the other way;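 note: plate controls were no enzyme wells and a reference inhibitor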
The depositor's hits bear a star; u = inconclusive; x = not tested or not shown; [ ] = dose if it differs, or a comment. Unless noted, calls come from the whole dose curve; as a rule, active = well fitted curve in the direction sought with a large enough effect; inconclusive = small, poorly fitted or top-dose-only effect, or another doubt; inactive = no such curve, though single readings can be large; an effect the other way counts as inactive or inconclusive. Unless noted, % is set by controls: 0 for no effect and ±100 for the full control effect; potency is the fitted concentration of half-maximal effect.

SMILES	Sfp inh	VP16 counter	PLK1 PBD block	RORgamma inh	ALDH1A1 block
CCOC(=O)c1c2c(c(=S)n(-c3ccccc3)c1N)CCC2	13µM*	-23%	-8%	-39%	14µM*
COc1ccc(O)c(-c2c(-c3ccc(Cl)cc3)n[nH]c2C)c1	-21%	-18%	-5%	u	-1%
Cc1nc(NC(=O)CCc2ccccc2)sc1C	40µM*	-15%	15µM*	26%	x
CCOc1cccc2cc(C(=O)Nc3ccccc3-c3ccccc3)c(=O)oc12	-9%	5%	-8%	11%	0.14µM*
O=S(=O)(c1ccc(NC(=S)N/N=C/c2cccc(Oc3ccccc3)c2)cc1)N1CCOCC1	35%	-7%	-5%	0.89µM*	1%
C=CCc1cccc(/C=N/NC(=O)C[n+]2ccccc2)c1O	11%	-11%	0%	u	x
Nc1nc2c(ncn2[C@@H]2O[C@H](COP(=O)(O)OP(=O)(O)O)[C@@H](O)[C@H]2O)c(=O)[nH]1	8%	x	x	x	-7%
O=C(O)c1ccc(-c2noc(-c3ccccc3F)n2)cc1	x	10µM*	x	x	x
CCCCCC/C(=N/O)c1ccccn1	4%	16µM*	-1%	5µM*	-3%
C=CCN(c1ccccc1)S(=O)(=O)c1cccc(C(=O)Nc2nc3ccccc3[nH]2)c1	28%	4.5µM*	-2%	2.8µM*	u
O=C(N/N=C\c1cn(-c2ccccc2)nc1-c1ccccc1)c1ccc(Br)o1	17%	4µM*	-2%	1.4µM*	u
COCCCNC(=S)N/N=C/c1ccc(N(C)C)cc1Cl	3%	13µM*	1%	2.2µM*	u
CCCCCCCCC#CCC#CCC#CCCCC(=O)O	4%	5%	x	11%	3%
COc1ccccc1CNc1ncnc2ccc(-c3ccccc3OC)cc12	-12%	22µM*	x	u	u
CSc1ncnc2c1ncn2CCCNCC(c1ccccc1)c1ccccc1	x	x	-7%	x	x
CC1CCN(c2nc(CN3CCCCC3)nc3scc(-c4ccccc4)c23)CC1	-9%	22µM*	4%	10µM*	-11%
COC(=O)c1c(-c2ccco2)csc1NC(=O)C1CC=CCC1C(=O)O (stereo not drawn)	13µM*	-10%	-6%	-3%	13µM*
COc1ccc(O)c(C(=O)C2c3ccccc3C(=O)N2c2ccc(C)cc2)c1 (stereo not drawn)	22µM*	u	u	44%	11µM*
COc1ccc(-c2cc(C(=O)NNC(=S)NC(=O)c3c(-c4ccccc4)noc3C)[nH]n2)cc1	29%	-23%	-11%	u	-13%
CC1OC(OC2C(CO)OC(OC3C(CO)OC(O)C(O)C3O)C(O)C2O)C(O)C(O)C1NC1C=C(CO)C(O)C(O)C1O (stereo not drawn)	4%	1%	x	-5%	u
CC(C)C[C@@H](CC(=O)N[C@@H](CCCN)CC(=O)N[C@@H]1CCCC[C@H]1C(=O)N[C@H](CC(=O)N[C@@H](CCC(=O)O)CC(=O)O)Cc1c[nH]c2ccccc12)NC(=O)[C@@H]1CNCC[C@H]1N	-9%	5%	x	3%	-7%
CC1(CC(=O)N/N=C/c2cc([N+](=O)[O-])c(O)cc2O)OCCO1	6%	u	9.5µM*	5.6µM*	u
Cc1ccc(S(=O)(=O)NCc2ccco2)cc1C	6%	14%	-1%	25%	u
COc1cc2cc(CN(CCc3cccc(C)c3)C(=S)NCCCN(C)C)c(=O)[nH]c2cc1OC	9%	-9%	-8%	-28%	u
O=C1N2CCCCC1(Sc1ccccc1)CCC2 (stereo not drawn)	x	x	-18%	x	x
SMILES	Sfp inh	VP16 counter	PLK1 PBD block	RORgamma inh	ALDH1A1 block
CCn1cc(Cl)c(C(=O)Nc2nc3ccccc3n2CCN2CCCCC2)n1	20%	8.9µM*	-14%	10µM*	-3%
COc1cccc(C(=O)CSc2nnnn2C)c1	50µM*	5%	-3%	12%[10 µM]	5%
COc1ccc(/C=N/NC(=O)c2cccnc2)c2ccccc12	1%	-19%	-5%	1.3µM*	x
CCCC[P+](CCCC)(CCCC)Cc1ccc(NC(=O)[C@@H](Cc2ccc3ccccc3c2)NC(=NC2CCCCC2)NC2CCCCC2)cc1	u	-8%	x	u	-1%
C=CCN1[C@@H](Cc2ccccc2)COCCS1(=O)=O	x	x	2%	x	x
COc1ccc(OC)c(NC(=O)CCN2CC(C)CC(C)C2)c1 (stereo not drawn)	0%	-2%	24µM*	-8%	x
COc1cc2c(cc1NC(=O)CN(C)Cc1nc3ccccc3c(=O)[nH]1)oc1ccccc12	u	11µM*	-7%	4.5µM*	u
Cc1nnc(NC(=O)C23CC4CC(C)(CC(C)(C4)C2)C3)s1	x	x	10%	x	x
Cc1ccc(S(=O)(=O)N2CCN(c3ccnc4cc(Cl)ccc34)CC2)cc1	9%	16µM*	5%	u	u
CN(CC(=O)Nc1ccc(F)c(F)c1F)C(=O)c1ccc(=O)[nH]c1	21%	-6%	2%	-5%	x
COc1ccc2c(c1)CC=C1C2CCC2(C)C(=O)C(=NO)CC12 (stereo not drawn)	x	x	-3%	x	x
CSc1nc(C)c2c(c1C#N)CCCC2	-10%	0%	-7%	10%	25µM*
COC(=O)CSc1nc(SC)nc2c1sc1nc(-c3ccco3)c3c(c12)CC(C)(C)OC3	x	x	-11%	x	x
COC(=O)c1[nH]c2c(c1C)C(=O)CC(c1ccccc1)C2 (stereo not drawn)	25%	0%	-14%	31%	5%
CCCCc1nc2c(c3c1C[C@H](C)OC3)CN(C(=O)N[C@H](C(=O)OC)C(C)C)CC2	-4%	x	x	x	-2%[13.5 µM]
COCCOC(=O)N1CCCCC1c1cc(C(=O)Nc2cccc3c2CCCC3)no1 (stereo not drawn)	x	x	-1%	x	x
C=CC(C)N1C(=O)S/C(=C\c2ccc(N3CCOCC3)cc2C)C1=O (stereo not drawn)	-11%	u	u	u	u
COc1cccc2sc3ccc(C#CC4(N)CCCCC4)cc3c(=O)c12	79µM*	2%	-1%	-36%	x
COc1ccccc1NC(=O)CN1CCN(CC(=O)Nc2ccc3c(c2)OCO3)CC1	-21%	2%	-6%	-7%	11µM*
O=C1C2CCCN2C(c2ccc(Cl)cc2)N1c1nccs1 (stereo not drawn)	1%	-22%	u	13µM*	-10%
Cc1ccc(C(C)C)c(OCC(=O)NCC(c2cccs2)N2CCOCC2)c1 (stereo not drawn)	x	x	2%	x	x
CC(=O)NC12CC3CC(C1)CC(C(=O)Nc1cccc(S(=O)(=O)N4CCCCCC4)c1)(C3)C2	x	x	3%	x	x
COc1ccc(NC(=O)c2cc(C3CCCCN3S(=O)(=O)c3ccc(F)cc3F)on2)c(C)c1 (stereo not drawn)	x	x	2%	x	x
CCOc1ccc(N2C(=O)CNC2=S)cc1	14%	-14%	-7%	-21%	2%
CCOC(=O)NC(N(O)c1cccc(Cl)c1)C(Cl)(Cl)Cl (stereo not drawn)	11µM*	8%	u	5µM*	8.9µM*
Oc1ccc(-c2nc(=S)[nH][nH]2)cc1	u	-12%	-28%	u	u
